LASV entry inh = inhibitors of Lassa virus binding or cell entry | Lassa virus pseudotype entry inhibition, cell reporter | Potency, µM (highest dose often 37.9 µM), for the others: top-dose activity change, negative = inhibition, hits mostly inhibitors | 300,000 compounds, 1.2% hits; calls by dose curve; tested in HEK293 cells; further: potency means the concentration at half of the fitted maximal effect; nearly all actives have a fitted effect of over 50% in size
Vaccinia mCherry = inhibitors of vaccinia virus infection (mCherry reporter signal); Potency, µM (top dose mostly 36.5 µM), for the others: at the top dose activity change, negative = inhibition, usual class: inhibitors; AID 720579; Vaccinia virus mCherry reporter infection, fluorescence; 310,000 compounds, 0.63% hits; calls by dose curve; tested in A549 cells; further: potency means the concentration at half of the fitted maximal effect; nearly all actives have a fitted effect of over 35% in size
HCV inh = HCV inhibition; Huh7.5.1 HCVcc-Cre infection, luciferase reporter, 44 h; Potency, µM (titrated, usually from 41.8 µM), for the others: at the highest dose activity change, negative = inhibition, usual class: inhibitors; 340,000 compounds, 3.4% hits; active means well fitted inhibition curve with a large enough effect; inconclusive means small, poorly fitted or top-dose-only effect, or another doubt; inactive means no such curve, though single readings can be large or run the other way; further: potency means the concentration at half of the fitted maximal effect
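Antiviral activity was scored by luciferase reporter output from cells infected with HCVcc-Cre (~0.5 moi) in presence of compound, 44 h infection period, cells seeded 1,000/well 4 h prior.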
VACV Venus inh = inhibitors of vaccinia virus (Venus reporter); 330,000 compounds, 0.46% hits; Vaccinia virus Venus reporter expression, fluorescence; Potency, µM (highest dose often 36.5 µM), inactives show at the top dose activity change, negative = inhibition, most hits filed as inhibitors; calls by dose curve; tested in A549 cells; further: potency means the concentration at half of the fitted maximal effect; nearly all actives have a fitted effect of over 30% in size
Marburg entry inh = Marburg virus entry inhibition; 300,000 compounds, 1.8% hits; AID 540276; Potency, µM (top dose mostly 37.8 µM), inactives show at the highest dose activity change, negative = inhibition, usual class: inhibitors; Marburg virus pseudotyped entry inhibition, cell reporter; calls by dose curve; tested in HEK293 cells; further: potency means the concentration at half of the fitted maximal effect
HCMV antiviral = human cytomegalovirus inhibition; HFF cells, HCMV-luciferase reporter, 72 h; hits give low values; activity change, negative = inhibition, % at 57.5 µM; 410,000 compounds, 4.5% hits; AID 1259415; in the data active means activity change below about -60%; inconclusive means no clear call, values can overlap the other calls; inactive means above about -39%
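Screen run at 2 compound doses on HFFs infected with reporter HCMV, MOI 1 PFU/cell. Luciferase activity from cell lysates at 72 h post infection gave inhibition relative to buffer-only and Salinomycin wells.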
Numbers without * were called inactive; i = inactive; ? = inconclusive; / = no result given; [ ] = dose if it differs, or a comment. This is a sample that favours compounds with a hit; in the whole collection about 7.8% have one here. On the % scale 0 is the no-effect control and ±100 the full control effect.

SMILES	LASV entry inh	Vaccinia mCherry	HCV inh	VACV Venus inh	Marburg entry inh	HCMV antiviral
COc1ccc(NC(=O)c2sc3nc4c(cc3c2N)CN(Cc2ccccc2)CC4)c(OC)c1	-3%[46.1 µM]	-3%	/	-10%	-3%[46.1 µM]	-95*
COc1cc(NC(=S)NC(=O)CCc2ccccc2)cc(OC)c1	-14%	-3%	/	-11%	23%	-84*
COc1ccc(-c2nn3c(=O)cc(CN4CCN(C(=O)Nc5ccc(C)c(Cl)c5)CC4)nc3s2)cc1	?	-12%	/	-9%	/	13
COc1ccccc1N(C)S(=O)(=O)c1ccc(Cl)c(C(=O)N2CCC2)c1	-28%[46.1 µM]	-25%	-1%	-15%	-13%	-31
CC(C)(C)c1ccc(OCCC(=O)Nc2ccc(N3CCOCC3)cc2N2CCOCC2)cc1	?	13µM*	?	-26%	?	-8
COc1ccc(C(C)(C)C)cc1NC(=O)OC[C@@H]1CSCCS(=O)(=O)N1	4%[46.1 µM]	/	/	/	/	-5
O=C(Nc1ccc2c(c1)OCO2)c1cc(-c2ccc(Br)cc2)on1	4%[46.1 µM]	-9%	/	-4%	6%[46.1 µM]	16
COc1ccc2[nH]c3c(N4CCC(O)(c5cccc(C(F)(F)F)c5)CC4)ncnc3c2c1	?	i	6.3µM*	?	?	?
O=C(N/N=C\c1ccc(CNS(=O)(=O)c2ccc(Cl)cc2)o1)C(=O)Nc1ccc(Oc2ccccc2)cc1	?	-12%	13µM*	2%	?	-99*
CCC(=O)Nc1cc2c(cc1C(C)=O)OCCO2	-3%	/	?	11%	14%	40
COc1ccc(S(=O)(=O)Nc2cccc(-c3ccc(N4CCCC4)nn3)c2)cc1F	-17%[46.1 µM]	-13%	/	-12%	/	16
CCC(CC)C(C(=O)NC1CCCCC1)N1C(=O)C(=O)c2ccccc21 (centres undefined)	/	/	/	/	/	3
O=C(COc1ccccc1)Nc1ccc(S(=O)(=O)NCc2ccco2)cc1	23µM*	/	?	/	?	9
O=C(c1nc(-c2ccc(Cl)cc2)n2c1CCCCC2)N1CCN(c2ccccc2F)CC1	-12%[46.1 µM]	-13%	/	-14%	/	10
O=C(CCCc1c[nH]c2ccccc12)N1CCN(S(=O)(=O)c2cccs2)CC1	-28%	/	13µM*	/	-27%	-7
Cc1cc(C)c2c(N)c(C(=O)Nc3ncc(C)s3)sc2n1	0.2µM*	-2%	?	-24%	0.5µM*	-86*
COc1ccc(C(=O)Nc2ccc(N3CCCCCC3)cc2)cc1S(=O)(=O)N1CCOCC1	/	/	8.9µM*	/	/	-86*
COC(=O)c1cncc(C=Cc2c(C)cc(O)cc2C)c1	3.1µM*	/	/	/	/	/
CCn1cc(/C=C(\NC(=O)c2ccccc2Cl)C(=O)NCCCn2ccnc2)c2ccccc21	-1%[46.1 µM]	-4%	/	-2%	-26%[46.1 µM]	-16
Cc1ccc(NC(=S)NC(NC(=O)c2ccccc2C)C(Cl)(Cl)Cl)c(C)c1 (centres undefined)	?	/	?	/	23µM*	-26
CCCS(=O)(=O)NCc1c(C)ncc2c1CCN(C(=O)/C=C/c1ccccc1)C2	/	-16%	/	-7%	/	/
Cn1c(=O)c2c(-c3ccccc3)n3c(c2n(C)c1=O)C(c1ccccc1[N+](=O)[O-])Nc1ccccc1-3 (centres undefined)	-12%[46.1 µM]	-22%	/	-8%	6%[46.1 µM]	-20
COc1ccc(/C=N/Nc2nc(Nc3ccccc3)nc(N3CCCC3)n2)cc1	6%	-5%	10µM*	-7%	5%[46.1 µM]	0
Cc1ccc(-c2csc3ncnc(-n4nnc5ccccc54)c23)cc1C	3%	-7%	?	-12%	?	-32
COc1cc(CNC(=O)c2cccc(COc3ccc(Cl)cc3)c2)cc(OC)c1	?	?	7.9µM*	-29%	?	-16
SMILES	LASV entry inh	Vaccinia mCherry	HCV inh	VACV Venus inh	Marburg entry inh	HCMV antiviral
C1=Nc2ccccc2/C1=C/c1ccccc1	/	-14%	/	-6%	/	/
Cc1ccc2nc3sc(C(=O)Nc4ccc(N5CCOCC5)cc4)c(N)c3cc2c1	/	/	-24%	/	/	/
Cc1ccc(C(=O)Nc2cccc3[nH]c(C(F)(F)F)nc23)cc1	?	?	?	?	?	-96*
COc1ccc(OC)c(C2=Nn3c(nnc3-c3cc(OC)c(OC)c(OC)c3)SC2)c1	-25%[14.3 µM]	-16%	/	?	?	37
O=C(C1CCC(Cn2c(=O)[nH]c3ccccc3c2=O)CC1)N1CCN(c2ccccc2)CC1 (centres undefined)	-13%	-19%	-11%[8.37 µM]	-19%	11%	-18
O=C(CSc1nnc(Cn2nnc3ccccc32)o1)N(Cc1ccc(Cl)cc1)c1ccccc1	?	?	6.3µM*	?	6.3µM*	-2
Cn1cc(/C=C2\SC(=S)N(NC(=O)c3ccccc3Cl)C2=O)c2ccccc21	0%	-24%	?	3%	18%	-7
COc1cc2c(NC3CCN(C)CC3)nc(N3CCCN(C)CC3)nc2cc1OCCCCN(C)C	/	?	/	10µM*	/	/
COC(=O)C(Nc1cc(OC)ccc1OC)(c1cccc(OC)c1)C(Nc1cc(OC)ccc1OC)c1ccc(Br)cc1 (centres undefined)	/	/	/	/	/	-20
CCCN1CCN(C(=O)c2cc(COc3ccc4ncccc4c3)on2)CC1	/	i	10µM*	-10%	/	-68*
COC(=O)C1=C(C)N(Cc2ccccc2)C(=NCc2ccc(OC)cc2)N[C@H]1c1cccc(F)c1	/	?	-27%	?	/	?
CCOC(=O)c1cnc2ccc(OCC)cc2c1NCc1ccccc1OC	8.9µM*	-15%	7.1µM*	-4%	?	-70*
C[C@@H]1CN([C@H](C)CO)C(=O)c2cc(Br)cnc2O[C@@H]1CN(C)C(=O)Cc1ccccc1	/	i	/	-7%	/	3
Cc1c(P(=S)(c2ccccc2)c2ccccc2)[n+]2ccccc2n1CCc1ccccc1	/	/	/	/	/	-98*
COc1cc2c(cc1OC)C(c1ccc(-c3ccc(Cl)c(Cl)c3)o1)=NCC2	5.8µM*	-22%	13µM*	?	5.8µM*	-13
COc1cccc(-c2cc(NC=O)c3ncc(-c4ccc(C(C)=O)cc4)n3c2)c1	/	-24%	/	?	/	-64*
c1ccc2c(c1)[nH]c1c(N3CCOCC3)ncnc12	-2%	?	?	-23%	-10%	-32
COCc1cc(C)nc2sc(C(=O)Nc3ccc(OC(F)(F)F)cc3)c(N)c12	?	-2%	/	-10%	?	-6
CC(C)Oc1ccccc1/C=N/NC(=O)c1ccccc1Cl	/	/	-21%	/	/	-32
O=C(CCS(=O)(=O)c1ccc(F)cc1)Nc1nnc(-c2ccc(F)cc2)o1	-12%	10µM*	12%	?	-8%	7
CN1CCc2cc(Cl)c(O)cc2[C@@H](c2ccccc2)C1	0%	-13%	-6%	-13%	-10%	-65*

From PubChem
